Z-score and composite z-score data for six molecules are collected here from PubChem BioAssay.

A short description of assay [1]: E. coli DRC41 culture turbidity changes, primary screen, E. coli filamentation inducer project, strain DRC41, OD650, 48 h (AID 1152).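 Also: E. coli MC1000 strain DRC41 lacking acrAB efflux pump and sulA.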 To be noted: E. coli DRC41 (acrAB sulA), higher = more signal, called active from +8 up or from −8 down.
Assay [2] is described as follows: small-molecule binders of probe aLefty1, primary screen, biochemical, small-molecule microarray, 635/667 nm fluorescence (AID 1153).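 Also: score merges spot fluorescence with signal-to-noise ratio from the scanned slide images.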 To be noted: higher = more signal.
A short description of assay [3]: PSAC antagonists in infected red cells, primary screen, cell-based, P. falciparum Indochina, OD700, 1 h (AID 1154). Particulars: P. falciparum Indochina infected RBC osmotic lysis, higher = more signal, called active from +8 up or from −8 down.
Assay [4] in a line: PSAC antagonists in infected red cells, primary screen, cell-based, P. falciparum Indochina, OD700, 2 h (AID 1155).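 Also: lysis reports solute entry through the parasite surface anion channel PSAC; channel blockers reduce lysis of infected cells.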 Particulars: P. falciparum Indochina infected erythrocytes, osmotic lysis OD700; higher = more signal, called active from +8 up or from −8 down.
Assay [5] can be described thus: osmotic lysis modulators in infected erythrocytes, primary screen, PSAC antagonist project, cell-based, P. falciparum Indochina, OD700, 3 h (AID 1156). Particulars: higher = more signal, called active from +8 up or from −8 down.
Assay [6] can be described thus: PSAC antagonists in infected red cells, primary screen, cell-based, P. falciparum Indochina, OD700, 18 h (AID 1157). Particulars: P. falciparum Indochina infected erythrocytes, osmotic lysis OD700, 18 h; higher = more signal, called active from +8 up or from −8 down.
Assay [7] is described as follows: modulators of S6 phosphorylation in cells, primary screen, cell-based, A549, cytoblot, luminescence, serum-stimulated (AID 1158).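 Also: serum-stimulated A549 lung adenocarcinoma cells; signal is phosphorylated S6 detected by cytoblot immunostaining with HRP secondary.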 To be noted: A549 phospho-S6 cytoblot, 5 h, higher = more signal.
The target in assay [8] is NADPH oxidase 2 (Homo sapiens) (UniProt P04839). Description: NOX2-dependent H2O2 signal modulators, primary screen, NOX inhibitor project, cell-based, HEK293-NOX2, PMA-stimulated, Amplex Red fluorescence (AID 1159). Also: test concentration not given here. To be noted: 45 min, higher = more signal, called active from +8 up or from −8 down.
NADPH oxidase 2 (Homo sapiens), sequence (P04839 whole entry, looked up): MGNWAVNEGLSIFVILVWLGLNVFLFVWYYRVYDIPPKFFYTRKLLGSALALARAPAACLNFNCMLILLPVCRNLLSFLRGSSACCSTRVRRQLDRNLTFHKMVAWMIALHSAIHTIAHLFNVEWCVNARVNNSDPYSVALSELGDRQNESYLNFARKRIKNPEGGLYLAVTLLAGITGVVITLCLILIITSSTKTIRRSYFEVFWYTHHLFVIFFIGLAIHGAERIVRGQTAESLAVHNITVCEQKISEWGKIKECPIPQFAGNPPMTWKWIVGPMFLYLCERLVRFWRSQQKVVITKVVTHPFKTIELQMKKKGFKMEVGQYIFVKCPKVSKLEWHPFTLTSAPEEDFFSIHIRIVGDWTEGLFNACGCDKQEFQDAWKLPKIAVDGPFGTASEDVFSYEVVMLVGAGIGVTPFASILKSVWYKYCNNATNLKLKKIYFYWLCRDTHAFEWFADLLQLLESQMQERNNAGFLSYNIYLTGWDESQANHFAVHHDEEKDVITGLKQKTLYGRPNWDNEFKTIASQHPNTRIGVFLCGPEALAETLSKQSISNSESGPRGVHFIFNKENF
Assay [9] has as its target NADPH oxidase 4 (Homo sapiens) (UniProt Q9NPH5). Description: NOX4-dependent H2O2 signal modulators, primary screen, NOX inhibitor project, cell-based, HEK293-NOX4, tetracycline-induced, Amplex Red fluorescence (AID 1160). Particulars: 45 min, higher = more signal, called active from +8 up or from −8 down.
The target in assay [10] is NADPH oxidase 5 (Homo sapiens) (UniProt Q96PH1). Description: NOX5-dependent H2O2 signal modulators, primary screen, NOX inhibitor project, cell-based, HEK293-NOX5, Amplex Red fluorescence (AID 1161). To be noted: HEK293-NOX5, ionomycin, 45 min, higher = more signal.
NADPH oxidase 5 (Homo sapiens), sequence (Q96PH1 whole entry, looked up): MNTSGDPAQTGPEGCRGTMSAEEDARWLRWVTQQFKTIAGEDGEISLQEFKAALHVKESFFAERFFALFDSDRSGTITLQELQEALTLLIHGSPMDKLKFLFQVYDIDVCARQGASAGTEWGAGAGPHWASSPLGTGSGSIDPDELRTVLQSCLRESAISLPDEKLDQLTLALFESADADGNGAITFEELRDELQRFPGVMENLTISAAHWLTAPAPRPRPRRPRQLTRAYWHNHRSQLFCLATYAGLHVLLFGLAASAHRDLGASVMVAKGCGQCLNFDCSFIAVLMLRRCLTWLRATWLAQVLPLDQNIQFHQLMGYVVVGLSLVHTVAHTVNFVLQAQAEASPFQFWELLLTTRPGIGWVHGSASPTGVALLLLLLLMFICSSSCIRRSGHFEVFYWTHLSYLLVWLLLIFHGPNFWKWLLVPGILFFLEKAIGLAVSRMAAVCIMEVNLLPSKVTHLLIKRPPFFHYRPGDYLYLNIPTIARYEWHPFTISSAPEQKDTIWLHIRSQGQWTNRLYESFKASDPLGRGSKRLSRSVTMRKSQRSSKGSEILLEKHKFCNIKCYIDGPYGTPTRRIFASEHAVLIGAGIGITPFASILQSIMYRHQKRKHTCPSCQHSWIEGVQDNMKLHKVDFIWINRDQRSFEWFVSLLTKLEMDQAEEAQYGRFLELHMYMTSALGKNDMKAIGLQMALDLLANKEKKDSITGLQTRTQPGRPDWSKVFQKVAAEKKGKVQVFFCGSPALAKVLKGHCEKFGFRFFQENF
Assay [11] is described as follows: A549 cell viability effects, profiling panel, calcein-AM fluorescence, 48 h, basal (AID 1162). Also: test concentration not given here. Particulars: higher = more signal.
Assay [12] is described as follows: adipocyte viability effects, profiling panel, cell-based, 3T3-L1 adipocytes, calcein-AM fluorescence, 48 h, basal (AID 1163). Also: test concentration not given here. Particulars: 3T3-L1 adipocytes viability, higher = more signal.
Assay [13] can be described thus: HepG2 cell viability effects, profiling panel, calcein-AM fluorescence, 48 h, basal (AID 1164). Also: test concentration not given here. To be noted: higher = more signal.
A short description of assay [14]: MM1S cell viability effects, profiling panel, calcein-AM fluorescence, 48 h, basal (AID 1165).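 Also: viability of MM1S multiple myeloma cells under basal unstimulated conditions; test concentration not given here.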 Particulars: higher = more signal.
Assay [15] can be described thus: basal RPMI8226 viability, no added stimulus, profiling panel, cell-based, calcein-AM fluorescence, 48 h, PK04 Diversity Set (AID 1166).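 Also: cells grown under basal conditions without added stimulus; test concentration not given here.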 Particulars: RPMI8226 myeloma viability, higher = more signal.
Assay [16] can be described thus: basal HepG2 mitochondrial membrane potential changes, profiling panel, cell-based, JC-1 fluorescence, 24 h, 100 nL compound (AID 1167). Also: test concentration not given here. Particulars: higher = more signal.
Assay [17] in a line: basal 3T3-L1 adipocyte mitochondrial potential changes, profiling panel, cell-based, JC-1 fluorescence, 3T3-L1 adipocytes, 24 h, 100 nL compound (AID 1168). Also: test concentration not given here. To be noted: JC-1 mitochondrial fluorescence, higher = more signal, called active from +8 up or from −8 down.
The nature of assay [18]: basal RPMI8226 mitochondrial membrane potential changes, profiling panel, cell-based, JC-1 fluorescence, 24 h, 100 nL compound (AID 1169). Also: test concentration not given here. To be noted: RPMI8226 myeloma, JC-1 mitochondrial potential fluorescence, higher = more signal.
Assay [19] can be described thus: basal MM1S mitochondrial membrane potential changes, profiling panel, cell-based, JC-1 fluorescence, 24 h, 100 nL compound (AID 1170). Also: test concentration not given here. Particulars: higher = more signal.
The nature of assay [20]: A549 lung cancer cell viability effects, profiling panel, resazurin fluorescence, 24 h, PK04 Diversity Set (AID 1171). Also: test concentration not given here. Particulars: higher = more signal, called active from +8 up or from −8 down. For orientation: Resazurin is reduced to fluorescent resorufin, in cell work by metabolically active cells.

Calls of active or inactive are those of the source.

NADPH oxidase 4 (Homo sapiens), sequence (Q9NPH5 whole entry, looked up): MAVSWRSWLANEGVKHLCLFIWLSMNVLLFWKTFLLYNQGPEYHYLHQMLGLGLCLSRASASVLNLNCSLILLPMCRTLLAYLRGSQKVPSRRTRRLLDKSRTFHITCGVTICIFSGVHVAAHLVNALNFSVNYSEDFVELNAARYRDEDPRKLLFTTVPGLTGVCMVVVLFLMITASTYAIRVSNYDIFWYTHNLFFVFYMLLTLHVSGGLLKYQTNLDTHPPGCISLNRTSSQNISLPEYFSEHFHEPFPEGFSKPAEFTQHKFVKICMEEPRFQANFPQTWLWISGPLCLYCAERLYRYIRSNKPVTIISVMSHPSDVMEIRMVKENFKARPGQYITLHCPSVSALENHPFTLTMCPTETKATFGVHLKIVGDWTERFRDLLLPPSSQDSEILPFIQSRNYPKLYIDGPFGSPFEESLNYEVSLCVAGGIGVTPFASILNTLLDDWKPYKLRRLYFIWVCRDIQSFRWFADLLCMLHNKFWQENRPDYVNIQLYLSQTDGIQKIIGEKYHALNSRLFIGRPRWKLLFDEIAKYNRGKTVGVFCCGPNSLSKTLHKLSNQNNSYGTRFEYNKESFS

For `[N-]=[N+]=Nc1ccccc1C[C@]1(C(=O)NCCN2CCOCC2)N=C(c2ccc(OCCCO)cc2)O[C@H]1c1ccccc1`, the z-score is 0.0623 (inactive) in assay [1]; 14.1 (active) in [3]; 1.53 (inactive) in assay [4]; 1.37 (inactive) in assay [5]; 0.766 (inactive) in assay [6]; -0.0135 in assay [7]. In addition, the z-score in assay [8] is -1.92 (inactive); in assay [9], 0.0642 (inactive); in [10], -1.32; in assay [11], -0.0454; in assay [12], 0.0937; in assay [13], -0.256. The z-score was -0.0793 in [14]; -0.26 in [15]; 0.771 in [16]; 0.00214 (inactive) in [17]; -0.309 in assay [18]; -0.777 in assay [19]. Moreover, the z-score in [20] was 1.24 (inactive). The molecule further returned a composite z-score in assay [2] of 0.728.

As to `CCN(CC)c1ccc(N2CC=CC34O[C@@H]5/C=C\CCCOC(=O)C5[C@H]3C(=O)N(C(CO)C(C)C)[C@@H]4C2=O)cc1` (stereo not given in full), the z-score in assay [1] is -0.522 (inactive); in assay [3], 1.38 (inactive); in assay [4], 0.486 (inactive); in assay [5], 0.883 (inactive); in assay [6], 0.648 (inactive); in [7] it was -0.713. The z-score was 0.0116 (inactive) in assay [8]; 0.337 (inactive) in assay [9]; 0.492 in assay [10]; -0.0889 in [11]; 0.102 in [12]; 0.825 in assay [13]. For the same molecule, the z-score in [14] was 0.905; in [15], -0.62; in assay [16], -0.243; in [17] it was -0.0916 (inactive); in assay [18], 0.139; in assay [19], -0.26. Further, in assay [20], the z-score was -0.506 (inactive). The molecule further gave a composite z-score in assay [2] of -0.137.

On to `C=CCC(OC(C)=O)[C@@H]1[C@@H](N(Cc2cccc3ccccc23)C(=O)c2ccc(C)cc2)c2cc(OCCCO)ccc2N1C(=O)Cc1ccc(OC)cc1` (stereo not given in full), for which the z-score was 2.7 (inactive) in assay [1]; 0.786 (inactive) in assay [3]; -0.438 (inactive) in assay [4]; -0.632 (inactive) in [5]; -0.669 (inactive) in assay [6]; 1.95 in assay [7]. For the same molecule, the z-score in assay [8] is -0.993 (inactive); in assay [9] it was 0.727 (inactive); in assay [10] it was 0.687; in assay [11], 1.77; in assay [12] it was 1.14; in assay [13], 1.97. Moreover, the z-score in assay [14] was 0.621; in assay [15], 0.943; in [16], 1.77; in [17], 0.696 (inactive); in [18], 0.594; in assay [19], -0.596. In addition, the z-score in [20] was 0.69 (inactive). For the same molecule, the composite z-score in assay [2] is -0.0482.

For the molecule `C=C(COC)/C(=C/C[C@H](OC(=O)c1ccncc1)c1cccc(OCCO)c1)c1cc(C(=O)OC)ccc1OC`, the z-score in assay [1] was 0.395 (inactive); in assay [3], 13.5 (active); in [4] it was 2.26 (inactive); in assay [5], 2.48 (inactive); in [6], 0.773 (inactive); in [7] it was -0.625. Also, the z-score is 0.32 (inactive) in assay [8]; 0.00792 (inactive) in assay [9]; -1.51 in assay [10]; 0.404 in assay [11]; 0.987 in assay [12]; -0.0353 in assay [13]. Also, the z-score in assay [14] was -1.15; in [15], -0.686; in assay [16], 1.51; in assay [17], 0.246 (inactive); in [18], -0.351; in assay [19], 0.0566. The z-score in assay [20] is 1.14 (inactive). Further, the composite z-score in assay [2] was 0.132.

As for `C=CC[C@]1(C(=O)N2CCOCC2)N=C(c2ccc(OCCCO)cc2)O[C@H]1c1ccccc1`, the z-score was 0.104 (inactive) in assay [1]; 11.3 (active) in assay [3]; 1.09 (inactive) in assay [4]; 0.492 (inactive) in assay [5]; 0.471 (inactive) in assay [6]; -0.0044 in [7]. Besides, the z-score is -1.59 (inactive) in assay [8]; 0.486 (inactive) in assay [9]; -0.921 in [10]; -0.211 in assay [11]; 0.117 in [12]; -0.539 in [13]. For the same molecule, the z-score is -1.11 in [14]; -2.07 in assay [15]; -0.0158 in assay [16]; -0.0689 (inactive) in assay [17]; -0.326 in assay [18]; -0.577 in assay [19]. Moreover, the z-score in [20] was 1.39 (inactive). The same molecule registered a composite z-score in assay [2] of 0.302.

Regarding `CCOC(=O)C1=CC[C@@H](c2ccccc2Cl)N(S(=O)(=O)c2ccc(C)cc2)C1`, the z-score in [1] was 0.0023 (inactive); in [3] it was 4.85 (inactive); in assay [4] it was -0.477 (inactive); in [5], -0.981 (inactive); in assay [6], -1.69 (inactive); in [7], 0.676. The z-score in assay [8] is 0.358 (inactive); in assay [9], -0.832 (inactive); in assay [10], -0.93; in [11], -0.378; in assay [12], -0.529; in [13] it was 0.15. Moreover, the z-score in assay [14] was -1.63; in assay [15] it was -1.51; in [16] it was 4.34; in assay [17], -0.0958 (inactive); in assay [18], -0.329; in assay [19], -1.99. Moreover, the z-score in assay [20] was -0.561 (inactive). Moreover, the composite z-score in assay [2] worked out at 0.276.
